Bioassay records deposited in PubChem BioAssay by National Center for Advancing Translational Sciences (NCATS).
Cruzain noTriton: inhibitors of Trypanosoma cruzi cruzain without detergent. purified cruzain, Z-FR-AMC fluorescence, no detergent. P25779. 200,000 compounds, 2.3% hits. AID 1476. Potency, µM, usual class: inhibitors; further: nearly all actives have a fitted effect of over 40% in size
Target sequence (P25779 123-467 limits assumed): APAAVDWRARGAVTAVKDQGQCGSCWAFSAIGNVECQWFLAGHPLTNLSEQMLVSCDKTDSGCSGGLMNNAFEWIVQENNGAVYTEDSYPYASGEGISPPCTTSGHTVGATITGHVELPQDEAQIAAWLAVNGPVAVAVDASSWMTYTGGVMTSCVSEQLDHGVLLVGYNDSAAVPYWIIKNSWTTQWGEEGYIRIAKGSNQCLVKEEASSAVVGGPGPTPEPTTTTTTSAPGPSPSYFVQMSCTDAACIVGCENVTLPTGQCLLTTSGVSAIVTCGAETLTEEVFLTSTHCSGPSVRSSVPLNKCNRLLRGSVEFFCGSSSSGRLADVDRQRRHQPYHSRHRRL
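Detergent-free condition (0.00005% Triton X-100) in acetate buffer pH 5.5 with DTT. 1.5 nM enzyme and compound were pre-mixed 15 min, then 2 uM Z-FR-AMC substrate added; reaction progress from fluorescence change between first and third reads (60 s).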
Cruzain inh Det: cruzain (T. cruzi) inhibition with detergent | purified cruzain, Z-FR-AMC fluorescence, 0.01% Triton | Potency, µM, actives largely listed as inhibitors | 200,000 compounds, 0.43% hits | AID 1478; further: nearly all actives have a fitted effect of over 40% in size
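Enzyme 1.5 nM, Z-FR-AMC 2 uM, NaOAc 100 mM pH 5.5, DTT 5 mM, Triton X-100 0.01%; 15 min RT compound preincubation; kinetic ex360/em450, 60 s delta.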
Papain counter: counter-screen for cruzain inhibitors: papain inhibition; shares compounds with Cruzain inh Det; purified papain, Z-FR-AMC fluorescence cleavage; Potency, µM, hits mostly inhibitors; 410 compounds, 41% hits; AID 2161; further: nearly all actives have a fitted effect of over 35% in size
Target sequence (P00784 whole entry, looked up): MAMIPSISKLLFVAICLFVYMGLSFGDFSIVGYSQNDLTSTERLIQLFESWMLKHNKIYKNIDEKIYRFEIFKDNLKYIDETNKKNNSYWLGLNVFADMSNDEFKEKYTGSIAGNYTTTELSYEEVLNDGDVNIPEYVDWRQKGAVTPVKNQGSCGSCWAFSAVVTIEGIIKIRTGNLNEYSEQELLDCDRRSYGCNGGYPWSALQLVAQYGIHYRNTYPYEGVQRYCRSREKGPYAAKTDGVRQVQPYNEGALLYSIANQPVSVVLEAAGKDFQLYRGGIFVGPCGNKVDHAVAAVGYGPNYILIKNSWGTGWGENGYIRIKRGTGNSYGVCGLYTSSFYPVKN
Of the large screens only hits and unclear results are named; the others gave an inactive call (follow-up assays come after a bar, where shown). An excerpt weighted towards active compounds, which were near 2.5% of everything screened. The call rests on the fitted dose curve; in most records, active means well fitted curve in the direction sought with a large enough effect; inconclusive means small, poorly fitted or top-dose-only effect, or another doubt; inactive means no such curve, though single readings can be large; an effect the other way counts as inactive or inconclusive.

COCCNC(=O)CCCn1c(SCc2ccccc2C)nc2c(sc3ccccc32)c1=O	Cruzain noTriton inconclusive
CCCn1c(SCC(=O)N2CC(=O)Nc3ccccc32)nc2ccccc21	Cruzain inh Det 12.6µM | Papain counter inactive
Cc1ccc(S(=O)(=O)c2nc(-c3ccco3)oc2NCC2CCCO2)cc1 (stereo unspecified)	Cruzain noTriton 10µM, Cruzain inh Det 11µM | Papain counter inactive
S=C(NCc1ccc(Cl)c(Cl)c1)Nc1ccc2c(c1)OCO2	none
[Cl][Pd][Cl].[S-]C1=C2N=CN[C-]2[NH+]=C[N-]1.[S-]c1ncnc2[nH]cnc12	none
Cc1cc(NC(=O)Cc2cccs2)no1	none | Papain counter inactive
COc1ccc(Cl)cc1NC(=O)c1ccc(CN2C(=O)CCn3nc(C)cc32)cc1	Cruzain noTriton inconclusive
CCCCNC(=O)Cn1c(SCc2cccc(C)c2)nc2ccncc21	none (no result: Cruzain noTriton, Cruzain inh Det) | Papain counter inactive
CC(C)CCNC(=O)CCCOc1ccccc1	none
CC(C)(C)CC(C)(C)NC(=S)Nc1ccc(S(=O)(=O)N2CCOCC2)cc1	Cruzain noTriton inconclusive
COc1ccc(NC(=O)Cn2nnc(C(=O)Nc3ccc(C)c(F)c3)c2N)cc1Cl	none
CCc1ccc(OCCCCn2c(CCNC(=O)C3CCCCC3)nc3ccccc32)cc1	none (no result: Cruzain noTriton, Cruzain inh Det) | Papain counter 22.4µM
COc1ccc(NC(=O)c2ccc(-c3nc(COc4ccccc4)c(C)o3)cc2)cc1	none
COc1ccc(-c2nn3c(-c4cc(-c5ccccc5)n[nH]4)nnc3s2)cc1OC	none (no result: Cruzain noTriton, Cruzain inh Det) | Papain counter inactive
CCOC(=O)c1ccc(Nc2c(-c3ccc(N(C)C)cc3)nc3nc[nH]n23)cc1	none
O=C(COC(=O)CNC(=O)C1CCCCC1)NC1CCCC1	none (no result: Cruzain noTriton, Cruzain inh Det) | Papain counter 32µM
COC(=O)c1c(C)sc(-c2c(-c3ccc(F)cc3)[nH]c3[nH]c(=O)[nH]c(=O)c23)c1O	none
O=C(NCCc1nc2ccccc2n1CCOc1ccccc1)C1CCCCC1	none (no result: Cruzain noTriton, Cruzain inh Det) | Papain counter inactive
CC1CN(C(=O)N2CCC(C(=O)NCc3ccco3)CC2)c2ccccc2O1 (stereo unspecified)	Cruzain noTriton inconclusive
CCN(CC)CCNC(=O)C1CCN(c2cc(C)nc3c(-c4ccc(Cl)cc4)c(C)nn23)CC1	none
O=C(CNC(=O)C1CCCCC1)OCC(=O)c1ccc([N+](=O)[O-])cc1	none (no result: Cruzain noTriton, Cruzain inh Det) | Papain counter 16µM
CCc1ccc(C(=O)COC(=O)CNC(=O)C2CCCCC2)cc1	none (no result: Cruzain noTriton, Cruzain inh Det) | Papain counter inactive
CCc1ccccc1NC(=O)Cn1c(=O)n(Cc2ccco2)c(=O)c2sc3ccccc3c21	none
COc1ccccc1CNC(=O)c1cc2c(s1)-c1ccccc1OC2	none
CCCCCn1c(=O)[nH]c2cc(C(=O)NCc3ccc(OC)cc3)ccc2c1=O	none
CCOc1ccc(-c2cc3nc(C4CCN(C(=O)OC(C)(C)C)CC4)c(C(=O)O)cn3n2)cc1	Cruzain noTriton inconclusive | Papain counter 32µM
CCN(CC)CCC[C@H](C)Nc1c2ccc(Cl)cc2nc2ccc(OC)cc12	none
O=C(CNC(=O)C1CCCCC1)OCC(=O)c1ccc(-c2ccccc2)cc1	none (no result: Cruzain noTriton, Cruzain inh Det) | Papain counter inactive
CCOc1ccc(-c2nn3c(-c4cc(-c5ccccc5)n[nH]4)nnc3s2)cc1	none (no result: Cruzain noTriton, Cruzain inh Det) | Papain counter inactive
Cc1ccc(C)c(N2CCN(C(=O)c3ccc4c(c3)N(Cc3ccc(F)cc3)C(=O)c3ccccc3S4=O)CC2)c1 (stereo unspecified)	none
CNc1oc(Cc2ccccc2)nc1S(=O)(=O)c1ccc(Cl)cc1	Cruzain noTriton 10µM, Cruzain inh Det 10µM | Papain counter inactive
CCn1c2ccc(F)cc2c2nnc(SCCN3CCCCC3)nc21	Cruzain noTriton 13µM, Cruzain inh Det 14µM | Papain counter 25µM
COc1ccccc1NC(=O)C1=C(C)Nc2c(C(=O)Nc3cccc(C)c3)cnn2C1c1ccccc1C (stereo unspecified)	Cruzain noTriton inconclusive
Cc1nn2c(=O)cc(COC(=O)c3ccccc3NC(=O)c3ccccc3C)nc2s1	none
CCn1c(=N)c(C(=O)NC2CCCC2)cc2c(=O)n3ccccc3nc21	none
COc1ccc(NC(=O)c2ccc3c(c2)c(C)c(C)n3Cc2ccc(F)cc2)c(OC)c1	Cruzain noTriton inconclusive
O=C(NCc1ccc2c(c1)OCO2)c1ccc2c(c1)N(Cc1cccc(Cl)c1)C(=O)c1ccccc1S2	Cruzain noTriton 12.6µM | Papain counter inactive
O=C(CNC(=O)c1ccccc1)N[C@H](C(=O)Nc1cc(C(F)(F)F)ccc1Cl)c1ccccc1	none (no result: Cruzain noTriton, Cruzain inh Det) | Papain counter inactive
Clc1ccc(-c2nn3c(-c4cc(-c5ccccc5)n[nH]4)nnc3s2)cc1	none (no result: Cruzain noTriton, Cruzain inh Det) | Papain counter inactive
COc1ccc(OC)c(NC(=O)N2CCC3(CC2)Oc2ccccc2C(=O)N3Cc2ccccc2F)c1	none
Cc1cccc(-n2c3nc(=O)[nH]c(=O)c-3cc3ccc(Cl)cc32)c1C	none
COc1ncc2nc(-c3cccs3)c(=O)n(-c3ccccc3)c2n1	none
COC(=O)C1C(=O)C(C(=O)/C=C/c2ccco2)C(=O)CC1(C)C (stereo unspecified)	none
C=CCC(Nc1ccc(OC)cc1)(C(=O)OCC)c1ccccc1 (stereo unspecified)	none
COc1ccc2[nH]c(=O)c(NC(N)=S)nc2c1	Cruzain noTriton 1.3µM, Cruzain inh Det 2.2µM | Papain counter inactive
Cc1ccc(NC(=O)CN2C(=O)NC3(CCC(C)CC3)C2=O)c(Cl)c1 (stereo unspecified)	none
Cn1c(=O)cc(OCCCC(=O)Nc2ccc(F)cc2)c2ccccc21	Cruzain noTriton inconclusive
Cc1ccc(NC(=O)Cn2nc(C)c3nn(-c4ccc(Cl)cc4)c(C)c3c2=O)cc1C	none
CN1N/C(=C\c2ccccc2)N=C2C(=O)N(C)C(=O)N=C21	none (no result: Cruzain noTriton, Cruzain inh Det) | Papain counter inactive
CN(C)c1ccc(C(CNS(=O)(=O)c2ccc(Cl)cc2)N2CCOCC2)cc1 (stereo unspecified)	none
Cc1cccc(Cn2nc(C)n3c(cc4cc(C)ccc43)c2=O)c1	none
N=c1c(C(=O)NCc2ccc(F)cc2)cc2c(=O)n3ccccc3nc2n1CC1CCCO1 (stereo unspecified)	Cruzain noTriton inconclusive, Cruzain inh Det 32µM | Papain counter 16µM
CCOC(=O)c1c(C)[nH]c(C)c1S(=O)(=O)N(C)CC(=O)N1CCN(c2ccccc2OC)CC1	Cruzain noTriton inconclusive
CC(C)OCCCNC(=O)CN1C(=O)c2cccnc2Sc2ccccc21	none
COC(=O)CSc1ncc2c(n1)-c1ccccc1N(Cc1ccc(Cl)cc1)S2(=O)=O	none
COc1ccc(CCNC(=O)CCn2c(=O)c3ccccc3n(CC(=O)Nc3ccccc3F)c2=O)cc1OC	none
Cc1cc(NC(=O)c2cc(-c3ccc(C)s3)nc3ccccc23)no1	none
CC(=O)Nc1cccc(-c2nnc(SCC(=O)c3cc([N+](=O)[O-])ccc3Br)o2)c1	none
COc1ccc(N=c2oc3cc(O)ccc3cc2C(=O)NCC2CCCO2)cc1 (stereo unspecified)	none
CCCCN(C)C(=O)C1CCCN(c2ncnc3onc(-c4ccc(F)cc4)c23)C1 (stereo unspecified)	none
O=C(c1ccc2c(c1)N(Cc1ccccc1F)C(=O)c1ccccc1S2(=O)=O)N1CCC(Cc2ccccc2)CC1	none
Cc1ccc(S(=O)(=O)N[C@@H](CCCCN)C(=O)CCl)cc1	Cruzain noTriton 1µM, Cruzain inh Det 0.79µM | Papain counter 4µM
CCOc1cccc(C2c3[nH]c4ccccc4c3CCN2C(=O)CSCc2ccc(F)cc2)c1 (stereo unspecified)	none
CCc1ccc2[nH]c(=O)c(CN(Cc3cccnc3)Cc3nnnn3Cc3ccccc3)cc2c1	none (no result: Cruzain noTriton, Cruzain inh Det) | Papain counter inactive
COc1ccc(-c2nn3c(-c4cc(-c5ccccc5)n[nH]4)nnc3s2)cc1	none (no result: Cruzain noTriton, Cruzain inh Det) | Papain counter inactive
O=[N+]([O-])c1ccc(C2Nc3cccc4cccc(c34)N2)cc1	Cruzain noTriton inconclusive
CCOC(=O)C(Cc1ccccc1)C(=O)Nc1ccccc1C (stereo unspecified)	none
